High-throughput results from PubChem.
Pf growth 96h – Primary qHTS for delayed death inhibitors of the malarial parasite plastid, 96 hour incubation; 6.9% of 320,000 active; Potency, µM (top dose mostly 28.7 µM), without a hit: at the highest dose activity change, negative = inhibition, actives largely listed as inhibitors; AID 504834, 2011; P. falciparum luciferase reporter growth, 96 h
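Readout is luminescence from an integrated firefly luciferase in P. falciparum. Red cells, 2% hematocrit and 0.05% parasitemia final, were cultured with compound through two parasite generations (96 hours) at 37 C, 5% CO2.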
Pf growth 48h – Primary qHTS for delayed death inhibitors of the malarial parasite plastid, 48 hour incubation; Potency, µM (titrated, usually from 28.7 µM), for inactives: top-dose activity change, negative = inhibition, usual class: inhibitors; P. falciparum luciferase growth in erythrocytes, 48 h; 5.9% of 310,000 active
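Growth was read as firefly luciferase luminescence after a 48 h, 37 C, 5% CO2 exposure of compounds to reporter-bearing P. falciparum cultures (0.1% parasitemia, 2% hematocrit final) in Albumax-supplemented RPMI 1640.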
Vaccinia mCherry – qHTS for Stage-Specific Inhibitors of Vaccinia Orthopoxvirus: mCherry Reporter Primary qHTS; Vaccinia virus mCherry reporter infection, fluorescence; Potency, µM (doses to about 36.5 µM), inactives show at the highest dose activity change, negative = inhibition, usual class: inhibitors; 0.63% of 310,000 active; AID 720579, 2013; calls by dose curve; tested in A549 cells; note: nearly all actives have a fitted effect of over 35% in size
Vaccinia Venus – qHTS for Stage-Specific Inhibitors of Vaccinia Orthopoxvirus: Venus Reporter Primary qHTS | Vaccinia virus Venus reporter expression, fluorescence | Potency, µM (titrated, usually from 36.5 µM), for inactives: top-dose activity change, negative = inhibition, hits mostly inhibitors | 0.46% of 330,000 active; calls by dose curve; tested in A549 cells; note: nearly all actives have a fitted effect of over 30% in size
AMA1-RON2 inh – qHTS for Inhibitors of AMA1-RON; Towards Development of Antimalarial Drug Lead: Primary Screen | Plasmodium falciparum AMA1 (3D7) - RON2 peptide interaction | AlphaScreen AMA1-biotinylated RON2 peptide binding | Potency, µM (doses to about 58.2 µM), for the others: at the top dose activity change, negative = inhibition, most hits filed as inhibitors | 0.2% of 360,000 active;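 note: 0% = vehicle wells and -100% = peptide control; nearly all actives have a fitted effect of over 45% in size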
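AMA1 (3D7) with his tag at 25 nM final met compounds first, then biotinylated RON2 peptide at 25 nM; detection used donor plus acceptor beads, 10 µg/mL apiece, read by AlphaScreen after 30 min at room temperature.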
An asterisk follows results filed as active; i = inactive; u = inconclusive; x = not tested or not shown; [ ] = another dose, or the depositor's remark. Hits are enriched below; roughly 8.7% of the tested compounds scored in any of these assays. Unless noted, calls come from the whole dose curve; as a rule, active = well fitted curve in the direction sought with a large enough effect; inconclusive = small, poorly fitted or top-dose-only effect, or another doubt; inactive = no such curve, though single readings can be large; an effect the other way counts as inactive or inconclusive. Unless noted, % is set by controls: 0 for no effect and ±100 for the full control effect; potency is the fitted concentration of half-maximal effect.

SMILES	Pf growth 96h	Pf growth 48h	Vaccinia mCherry	Vaccinia Venus	AMA1-RON2 inh
CCN(Cc1ccccc1)C(=O)CCNS(=O)(=O)c1cc(Br)cnc1N	36.6%	13.1µM*	-1.7%	-19.6%	-3.7%
C=CCOc1c(Br)cc(CNc2ccc(NC(=O)C(C)C)c(OC)c2)cc1OCC	u	9.28µM*	i	-10.1%	-5.3%[11.6 µM]
O=C(O)C1=CC2c3ccccc3C1c1ccccc12	10.4µM*	5.9%	i	-13.6%	-19.0%
CCOC(=O)c1cc(-c2ccccc2)n(CCCC(=O)Nc2cccc(Cl)c2C)c1C	x	x	-3.8%	-14.6%	x
COc1cc(/C=C/[N+](=O)[O-])ccc1O	u	u	-6.3%	-14.1%	-18.5%
Clc1ccc2c(c1)CCc1cccnc1C2=C1CCNCC1	u	13.5µM*	-15.8%	-19.0%	x
CCc1ccccc1NC(=O)c1onc(C)c1Cl	-8.5%	x	-13.6%	-1.6%	3.0%
Fc1ccccc1N1CCN(CCCc2ccccc2)CC1	11.7µM*	0.3%	-10.1%	-7.7%	-5.9%
O=C(OCCOc1ccc(Cl)cc1)c1cc(S(=O)(=O)N2CCCCC2)ccc1N1CCOCC1	x	x	x	x	-3.6%
COc1cc(OC)c(/C=C/c2ccccn2)c(OC)c1	x	x	-15.7%	u	x
O=c1[nH]c(=O)n(C2CC(O)C(CO)O2)cc1I (stereo not given)	x	x	5.01µM*	u	-0.5%
COc1ccc(OC)c(C2=C/C(=C/c3ccccn3)C(=O)O2)c1	5.22µM*	u	i	-8.3%	47.1%
COc1ccccc1NS(=O)(=O)c1cc(C(=O)N2CCN(C/C=C/c3ccccc3)CC2)ccc1C	-15.2%	11.1%	-18.8%	-23.4%	8.2%
CCOC(=O)c1cc(-c2ccccc2)n(-c2cccc(C(=O)Nc3cccc(SC)c3)c2)c1C	x	x	i	-3.2%	x
C=CCN1CC[C@]23CCCCC2[C@H]1Cc1ccc(O)cc13 (stereo not given in full)	15.1µM*	u	x	x	x
Cc1ccc(-n2ncc3c(=O)n(-c4ccc(C)c(C)c4)c(C)nc32)cc1	106.6%	-19.0%	-11.1%	-10.7%	9.8%
CN1CCC(=C2c3ccccc3C(O)c3ccccc32)CC1 (stereo not given)	u	2.0%	-1.3%	-17.5%	-3.8%
CC(=O)Nc1cc2nc(C)n(Cc3ccccc3)c2nc1C	u	x	i	-9.0%	0.0%
C=CCOc1c(Br)cc(CNc2ccc3[nH]c(=O)[nH]c3c2)cc1OCC	10.4µM*	2.1%	u	u	-13.7%
Cc1noc(C(=O)Nc2ccc(F)cc2F)c1Cl	57.1%	73.6%	i	-14.9%	-2.6%
Cc1ccc(S(=O)(=O)N2CCCCC2c2cccnc2)c(C)c1C (stereo not given)	0.329µM*	u	x	x	0.0%
O=C(Cc1cccc(C(F)(F)F)c1)N1CCN(CC(=O)N2CCCC2)CC1	u	13.1µM*	x	x	13.2%
C=CCSc1nnc(CCc2ccccc2)n1N	u	47.9%	-13.5%	-6.0%	1.7%
CCN(CC)S(=O)(=O)c1ccc(N2CCOCC2)c(NS(=O)(=O)c2cc(C(C)(C)C)ccc2C)c1	u	0.0828µM*	-8.5%	u	-18.5%
O=C(/C=C/c1cccc(Cl)c1)c1ccc([N+](=O)[O-])o1	u	u	10µM*	10µM*	-28.8%
SMILES	Pf growth 96h	Pf growth 48h	Vaccinia mCherry	Vaccinia Venus	AMA1-RON2 inh
O=C(Nc1cccc(C(=O)O)c1)/C(=C/c1ccc([N+](=O)[O-])cc1)NC(=O)c1ccccc1	21.3%	24.5%	i	-12.0%	4.7%
CCC(C)(C)c1ccc(OCCCC[n+]2ccc(C)cc2)c(C(C)(C)CC)c1	3.7µM*	1.85µM*	x	x	-13.4%
C(=Nc1cnc2ccccc2c1)c1ccncc1	x	x	25.3%	6.7%	x
Cc1cccc(NS(=O)(=O)c2cccc(C(=O)N3CCN(C/C=C/c4ccccc4)CC3)c2)c1	10.4µM*	11.7µM*	x	x	-0.6%
OCCC1CN(Cc2ccccc2-c2ccco2)CCN1C1CCCC1 (stereo not given)	u	9.28µM*	x	x	-5.5%
O=C(N/N=C/c1cc(Br)c(O)c(Br)c1)C1CC1	39.6%	6.9%	-15.6%	-9.9%	8.9%
CC(=O)O[C@@]12CO[C@@H]1C[C@H](O)[C@@]1(C)C(=O)[C@H](O)C3=C(C)[C@@H](O)C[C@@](O)([C@@H](OC(=O)c4ccccc4)C12)C3(C)C (stereo not given in full)	u	9.4%	-17.9%	-12.4%	4.7%
CCn1c(C(=O)Nc2c(C)cccc2C)cc2sc(Cl)cc21	x	x	-11.0%	-12.2%	x
OC1(Cc2cc(-c3ccccc3)no2)CCN(CCCc2ccccc2)CC1	3.29µM*	6.57µM*	x	x	-5.2%
Cc1cnc(-n2ncc(C(=O)NCCc3ccccn3)c2C)nc1-c1ccc(F)cc1	x	x	-22.8%	-7.5%	x
COc1ccccc1CN1CCCC(N2CCN(c3ccccc3OC)CC2)C1 (stereo not given)	4.65µM*	-6.8%	x	x	5.8%
Cc1ccc(Cn2c(CO)cnc2SCC(=O)Nc2ccc(C)c(Cl)c2)cc1	x	x	-9.3%	-11.5%	x
CC(C)=CCN1CCNC(=O)C1CC(=O)NCc1nc(C)c(C)s1 (stereo not given)	2.33µM*	0.0%	i	-1.8%	1.1%
CS(=O)(=O)N1CCC(Oc2ccccc2C(=O)N2CCCCC2CO)CC1 (stereo not given)	u	4.2%	x	x	-3.2%
O=C(N/N=C/c1ccc(O)c(O)c1O)/C(=C/c1ccc([N+](=O)[O-])cc1)NC(=O)c1ccccc1	9.28µM*	x	-21.1%	-8.2%	36.9%
c1ccc(Nc2ccccc2Nc2ccccn2)nc1	19.9%	u	x	x	-8.3%
CC(=O)N(C1=C(N2CCOCC2)C(=O)c2ccccc2C1=O)c1ccc(C(=O)O)cc1	0.415µM*	1.04µM*	x	x	0.0%
CS(=O)(=O)N1CCc2cc(C(=O)NCc3ccccc3)ccc21	x	x	-0.7%	0.2%	x
Cc1cc(C)c(C)c(S(=O)(=O)N2CCC(C(=O)Nc3ccncc3)CC2)c1C	13.1µM*	u	-9.8%	-22.7%	1.7%
CCCCCC(=O)Nc1nc(C)c(-c2csc(Nc3ccc(Cl)cc3)n2)s1	u	14.7µM*	u	u	11.4%
COc1ccc(Nc2nc(NCc3ccco3)nc(N/N=C/c3ccccc3)n2)cc1	128.3%	1.85µM*	x	-17.8%	-25.9%
c1ccc(N2CCN(c3ccccc3)C2c2ccncc2)cc1	x	13.1µM*	i	-8.0%	-10.0%
COc1ccc(S(=O)(=O)N2CCCCC2)cc1NC(=O)c1ccccc1	-9.0%	-1.3%	-0.8%	-3.9%	-5.6%
CC(n1cnnn1)C12CC3CC(CC(C3)C1)C2 (stereo not given)	1.65µM*	u	x	u	10.9%
COc1cc(C2C=C(C34CC5CC(CC(C5)C3)C4)NC(=S)N2)cc(OC)c1OC (stereo not given)	1.04µM*	x	-11.4%	u	47.9%
CC1=NC(=O)C(N=Nc2ccccc2)N1c1ccccc1 (stereo not given)	33.7%	279.8%	x	1.3%	u
